Laboratory results taken from article PMC7862700, “An all-to-all approach to the identification of sequence-specific readers for epigenetic DNA modifications on cytosine”.

Tests used:
Assay in all cases: DAPPL (digital affinity profiling via proximity ligation, sequencing); 10 mM Tris-HCl pH 7.5, 50 mM NaCl, 1 mM DTT, 4% glycerol, room temperature, 30 min; GST-TFs on glutathione beads, 16-mer random dsDNA library, 0.1% formaldehyde crosslink after washing; high values mean tight binding
Conditions in all cases: protein: recombinant; tags: N-terminal GST; dsDNA, one strand shown
[1] = target: T1, ELK4 (Homo sapiens, UniProt P28324-2 1-405)
T1 sequence: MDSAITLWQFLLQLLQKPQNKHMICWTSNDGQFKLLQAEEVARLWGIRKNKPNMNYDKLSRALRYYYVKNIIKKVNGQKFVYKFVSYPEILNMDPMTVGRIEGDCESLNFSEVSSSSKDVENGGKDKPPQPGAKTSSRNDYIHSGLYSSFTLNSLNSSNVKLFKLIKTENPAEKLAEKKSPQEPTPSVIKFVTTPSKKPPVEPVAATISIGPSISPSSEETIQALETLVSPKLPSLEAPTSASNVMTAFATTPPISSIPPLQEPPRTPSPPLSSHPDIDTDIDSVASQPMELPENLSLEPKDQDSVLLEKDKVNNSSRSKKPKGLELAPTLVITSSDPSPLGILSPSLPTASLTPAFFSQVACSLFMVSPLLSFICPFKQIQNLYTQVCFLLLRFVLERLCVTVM
Procedure, shortened: (§1)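 Human transcription factors were made in yeast as GST fusions, captured on glutathione beads and barcoded with DNA. With a tag-only sample included, the pool was incubated with 200 nmole of a random double-stranded 16-mer DNA library in Tris/NaCl/DTT/glycerol buffer at room temperature for 30 min, then crosslinked with 0.1% formaldehyde after washing, ligated by proximity, amplified and sequenced. For binding signal, each hexamer's read frequency for a factor is divided by its frequency for the tag-only sample.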

[2] = target: T2, ELF3 (Homo sapiens, UniProt P78545 1-371)
T2 sequence: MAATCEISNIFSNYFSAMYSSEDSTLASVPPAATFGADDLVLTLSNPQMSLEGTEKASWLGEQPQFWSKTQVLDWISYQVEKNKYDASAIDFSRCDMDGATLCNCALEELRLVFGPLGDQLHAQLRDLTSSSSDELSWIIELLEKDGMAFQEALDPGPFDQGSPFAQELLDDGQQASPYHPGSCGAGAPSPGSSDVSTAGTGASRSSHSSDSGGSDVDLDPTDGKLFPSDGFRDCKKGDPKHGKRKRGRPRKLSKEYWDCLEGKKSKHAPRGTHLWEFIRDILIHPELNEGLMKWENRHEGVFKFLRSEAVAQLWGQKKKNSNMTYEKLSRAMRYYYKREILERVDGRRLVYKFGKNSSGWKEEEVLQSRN
Procedure, shortened: as §1

[3] = target: ETV1 (Homo sapiens, UniProt P50549 1-477)
Chain of ETV1 (P50549 whole entry): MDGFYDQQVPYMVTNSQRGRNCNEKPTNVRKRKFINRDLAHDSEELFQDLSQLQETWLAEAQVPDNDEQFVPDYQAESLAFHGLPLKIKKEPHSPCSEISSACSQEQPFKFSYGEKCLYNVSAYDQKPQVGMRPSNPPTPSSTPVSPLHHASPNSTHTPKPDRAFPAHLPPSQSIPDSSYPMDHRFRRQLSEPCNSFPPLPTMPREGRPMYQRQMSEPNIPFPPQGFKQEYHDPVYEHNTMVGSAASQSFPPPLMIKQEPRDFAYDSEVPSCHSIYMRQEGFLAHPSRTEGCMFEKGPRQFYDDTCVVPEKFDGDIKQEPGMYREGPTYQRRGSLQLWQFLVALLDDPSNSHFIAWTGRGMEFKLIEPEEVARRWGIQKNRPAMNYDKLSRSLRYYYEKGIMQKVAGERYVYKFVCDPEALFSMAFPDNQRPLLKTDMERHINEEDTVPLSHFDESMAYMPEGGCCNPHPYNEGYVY
Procedure, shortened: as §1

[4] = target: T3, ERF (Homo sapiens, UniProt P50548 1-548)
T3 sequence: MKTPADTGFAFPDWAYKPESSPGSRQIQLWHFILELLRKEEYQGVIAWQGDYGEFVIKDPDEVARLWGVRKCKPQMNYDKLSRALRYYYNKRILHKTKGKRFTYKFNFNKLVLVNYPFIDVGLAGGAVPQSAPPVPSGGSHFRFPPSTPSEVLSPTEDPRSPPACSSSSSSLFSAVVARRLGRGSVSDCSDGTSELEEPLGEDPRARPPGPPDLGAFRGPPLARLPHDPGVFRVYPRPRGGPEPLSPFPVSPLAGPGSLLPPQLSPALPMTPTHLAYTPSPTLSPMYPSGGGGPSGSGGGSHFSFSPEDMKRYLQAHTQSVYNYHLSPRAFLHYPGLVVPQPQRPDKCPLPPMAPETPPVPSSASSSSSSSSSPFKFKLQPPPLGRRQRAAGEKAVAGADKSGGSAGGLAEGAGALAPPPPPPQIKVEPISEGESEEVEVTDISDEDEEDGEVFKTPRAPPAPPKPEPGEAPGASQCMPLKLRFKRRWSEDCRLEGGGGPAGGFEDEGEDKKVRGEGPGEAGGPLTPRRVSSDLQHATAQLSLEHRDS
Procedure, shortened: as §1

[5] = target: T4, ETV3L (Homo sapiens, UniProt Q6ZN32 1-361)
T4 sequence: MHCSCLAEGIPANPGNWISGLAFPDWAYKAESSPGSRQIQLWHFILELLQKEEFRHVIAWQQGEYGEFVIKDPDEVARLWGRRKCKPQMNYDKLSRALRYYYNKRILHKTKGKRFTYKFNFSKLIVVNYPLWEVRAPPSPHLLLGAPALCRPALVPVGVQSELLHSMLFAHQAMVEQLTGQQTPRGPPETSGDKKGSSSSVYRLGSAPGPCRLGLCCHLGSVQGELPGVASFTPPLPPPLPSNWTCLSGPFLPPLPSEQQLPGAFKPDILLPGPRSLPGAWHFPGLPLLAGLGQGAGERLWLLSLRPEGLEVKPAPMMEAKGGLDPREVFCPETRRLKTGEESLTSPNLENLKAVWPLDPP
Procedure, shortened: as §1

[6] = target: T5, ETS2 (Homo sapiens, UniProt P15036 1-469)
T5 sequence: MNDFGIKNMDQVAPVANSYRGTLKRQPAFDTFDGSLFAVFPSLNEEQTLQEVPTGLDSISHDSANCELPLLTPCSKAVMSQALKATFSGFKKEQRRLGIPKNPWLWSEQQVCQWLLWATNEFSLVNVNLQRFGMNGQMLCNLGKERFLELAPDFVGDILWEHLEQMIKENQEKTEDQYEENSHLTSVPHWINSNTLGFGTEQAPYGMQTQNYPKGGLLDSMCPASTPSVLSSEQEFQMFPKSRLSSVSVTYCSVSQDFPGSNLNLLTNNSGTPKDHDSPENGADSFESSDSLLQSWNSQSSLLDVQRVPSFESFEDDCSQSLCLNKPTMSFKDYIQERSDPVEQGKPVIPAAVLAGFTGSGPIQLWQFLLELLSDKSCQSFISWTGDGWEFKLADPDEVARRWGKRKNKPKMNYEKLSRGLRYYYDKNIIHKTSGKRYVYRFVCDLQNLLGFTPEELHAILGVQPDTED
Procedure, shortened: as §1

[7] = target: T6, SPDEF (Homo sapiens, UniProt O95238 1-335)
T6 sequence: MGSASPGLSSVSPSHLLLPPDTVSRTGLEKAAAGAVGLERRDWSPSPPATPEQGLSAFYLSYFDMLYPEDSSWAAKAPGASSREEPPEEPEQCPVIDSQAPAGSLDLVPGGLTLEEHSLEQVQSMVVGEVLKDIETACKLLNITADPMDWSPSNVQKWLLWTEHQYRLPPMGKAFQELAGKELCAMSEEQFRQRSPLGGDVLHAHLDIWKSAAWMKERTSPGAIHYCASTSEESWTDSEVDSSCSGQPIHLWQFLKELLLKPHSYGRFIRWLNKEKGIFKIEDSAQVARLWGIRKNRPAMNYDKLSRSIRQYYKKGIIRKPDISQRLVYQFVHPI
Procedure, shortened: as §1

[8] = target: T7, ETV7 (Homo sapiens, UniProt Q9Y603 1-341)
T7 sequence: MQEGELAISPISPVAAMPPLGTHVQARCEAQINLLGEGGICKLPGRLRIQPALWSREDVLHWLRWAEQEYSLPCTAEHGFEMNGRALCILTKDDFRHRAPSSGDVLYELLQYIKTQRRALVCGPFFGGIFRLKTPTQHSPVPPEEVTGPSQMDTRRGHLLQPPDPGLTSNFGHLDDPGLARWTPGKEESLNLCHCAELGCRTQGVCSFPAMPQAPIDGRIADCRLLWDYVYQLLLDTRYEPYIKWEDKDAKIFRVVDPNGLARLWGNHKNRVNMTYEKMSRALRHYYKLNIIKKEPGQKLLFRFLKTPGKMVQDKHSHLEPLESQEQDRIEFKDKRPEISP
Procedure, shortened: as §1

[9] = target: T8, ETV3 (Homo sapiens, UniProt P41162-2 1-143)
T8 sequence: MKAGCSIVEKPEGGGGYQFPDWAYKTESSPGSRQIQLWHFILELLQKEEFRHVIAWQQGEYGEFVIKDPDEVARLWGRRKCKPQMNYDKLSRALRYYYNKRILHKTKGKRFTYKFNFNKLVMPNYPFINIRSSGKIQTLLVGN
Procedure, shortened: as §1

[10] = target: ETV6 (Homo sapiens, UniProt P41212 1-452)
Chain of ETV6 (P41212 whole entry): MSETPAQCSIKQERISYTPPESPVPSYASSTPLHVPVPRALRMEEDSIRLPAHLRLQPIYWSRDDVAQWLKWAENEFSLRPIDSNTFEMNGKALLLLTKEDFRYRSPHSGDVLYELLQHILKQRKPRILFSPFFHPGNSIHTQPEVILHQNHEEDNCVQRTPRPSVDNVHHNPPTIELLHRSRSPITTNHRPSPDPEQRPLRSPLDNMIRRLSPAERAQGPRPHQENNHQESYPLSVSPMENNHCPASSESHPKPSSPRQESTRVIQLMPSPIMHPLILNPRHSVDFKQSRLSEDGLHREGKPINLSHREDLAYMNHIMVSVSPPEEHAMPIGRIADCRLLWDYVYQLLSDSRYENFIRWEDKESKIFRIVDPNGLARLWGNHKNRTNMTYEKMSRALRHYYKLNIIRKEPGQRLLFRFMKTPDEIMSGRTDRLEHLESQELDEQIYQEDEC
Procedure, shortened: as §1

Sequence: CGTTTA
- binding signal [1]: 1.15 fold enrichment (6-mer frequency, TF over GST control)
- binding signal [2]: 1.09 fold enrichment (6-mer frequency, TF over GST control)
- binding signal [3]: 1.12 fold enrichment (6-mer frequency, TF over GST control)
- binding signal [4]: 1.05 fold enrichment (6-mer frequency, TF over GST control)
- binding signal [5]: 1.1 fold enrichment (6-mer frequency, TF over GST control)
- binding signal [6]: 1.16 fold enrichment (6-mer frequency, TF over GST control)
- binding signal [7]: 1.14 fold enrichment (6-mer frequency, TF over GST control)
- binding signal [8]: 1.12 fold enrichment (6-mer frequency, TF over GST control)
- binding signal [9]: 1.05 fold enrichment (6-mer frequency, TF over GST control)
- binding signal [10]: 1.14 fold enrichment (6-mer frequency, TF over GST control)
